The results in this text go back to PubChem BioAssay AID493056 (National Center for Advancing Translational Sciences (NCATS), 2011).

Where “and” joins values, the source holds several entries; their conditions need not be identical. Equal entries are not always repeated. In all, about 360,000 compounds went through this assay and about 2,400 (0.67%) were called active. No stated cut-off is given here; in the data, active means enhancement above about 30%; inactive means the rest. For the sample, actives were picked, then their nearest neighbours and some compounds at random. Where a structure was tested more than once in an assay, its records may differ in their call.

Thyrotropin-releasing hormone receptor (Homo sapiens), sequence (P34981 whole entry, looked up): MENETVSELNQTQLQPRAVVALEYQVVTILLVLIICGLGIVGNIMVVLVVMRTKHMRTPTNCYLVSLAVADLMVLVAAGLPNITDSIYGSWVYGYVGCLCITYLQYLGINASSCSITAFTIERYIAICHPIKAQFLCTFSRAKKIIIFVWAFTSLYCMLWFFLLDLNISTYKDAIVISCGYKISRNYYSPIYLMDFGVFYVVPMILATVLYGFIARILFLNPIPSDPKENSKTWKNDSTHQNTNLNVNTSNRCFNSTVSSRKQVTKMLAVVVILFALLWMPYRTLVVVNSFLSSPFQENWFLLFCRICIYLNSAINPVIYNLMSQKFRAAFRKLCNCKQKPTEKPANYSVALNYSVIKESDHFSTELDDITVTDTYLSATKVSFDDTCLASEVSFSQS

The test concerns the target Thyrotropin-releasing hormone receptor (Homo sapiens) (UniProt P34981). The test can be described thus: qHTS for Small Molecule Agonists and Allosteric Enhancers of Human TRH Receptor: Primary Screen for Enhancers. Further: 0% is about no effect. The note with it: TRHR cells, fluo-8 calcium fluorescence, EC20 TRH enhancement; at 2 µM; stronger effect = higher value. The procedure, abridged:
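TRHR-expressing cells loaded with fluo-8 calcium dye were read kinetically (ex 480/em 530) during compound addition, then stimulated with an EC20 of TRH (10 nM final). Enhancement of the Gq-mediated intracellular calcium response was scored.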
For `CCOC(=O)c1sc(NC(=O)/C=C/c2ccc(C(C)C)cc2)c(C(=O)OCC)c1C`, the enhancement was 0.66% (inactive).

Regarding `Cc1cc(C)n(S(=O)(=O)c2cccc([N+](=O)[O-])c2)n1`, the enhancement was -7.84% (inactive).

With `Cc1cc(C)cc(NS(=O)(=O)c2ccc(-c3cc(C)no3)s2)c1`, the enhancement is -5.49% (inactive).

For `COCC(C)NS(=O)(=O)c1ccc(N2CCCCS2(=O)=O)cc1` (centres undefined), the enhancement was 6.76% (inactive).

As for `COc1ccc(C2Sc3ccccc3NC3=C2C(=O)c2ccccc23)c(OC)c1OC` (centres undefined), the enhancement is -4.93% (inactive).

For the compound `O=c1c2ccccc2n(Cc2cccc(Cl)c2)c(=O)n1Cc1ccccc1`, the enhancement is 1.58% (inactive).

As for `Cn1c(SCC(=O)N2CCCc3ccccc32)ncc(C(=O)Nc2ccc(F)cc2)c1=O`, the enhancement is 7.76% (inactive).

For `Cc1ccc(CCNC(=O)c2ccc3c(c2)N(Cc2cc(C)ccc2C)C(=O)c2ccccc2S3=O)cc1` (centres undefined), the enhancement is 26.1% (inactive).

In the case of `COc1ccc(-c2noc(CCC(=O)N(C)c3ccccc3C)n2)cc1`, the enhancement was 6.52% (inactive).

Regarding `COc1ccc(CNC(=O)c2cc3cccc(OC)c3oc2=O)cc1`, the enhancement is 5.25% (inactive).

Consider `O=C(CN1CCN(c2ccccn2)CC1)NCc1cccs1`, for which the enhancement was 17.1% (inactive).

`CCCN(CCC)CCNC(=O)c1ccc2c(c1)NC(=O)C(CS(=O)(=O)Cc1cccc(Br)c1)N2` (centres undefined): the enhancement was 5.05% (inactive).

For `CCOc1ccc(C(NC(=O)c2cc(OC)c(OC)c(OC)c2)c2cc(Cl)c3cccnc3c2O)cc1` (centres undefined), the enhancement was 8.01% (inactive).

In the case of `COc1ccccc1N1CCN(C(=O)C2Cc3ccccc3CN2C(=O)c2ccco2)CC1` (centres undefined), the enhancement is 6.6% (inactive).

For `CC(C)(C)OC(=O)N1CCC(c2c(C(=O)NCc3ccccn3)cnn2-c2ccc(F)cc2)CC1`, the enhancement is 0.916% (inactive).

`CN(C)c1ccnc(Oc2ccc(F)cc2)c1C#N`: the enhancement was 4.36% (inactive).

Regarding `CCc1ccc(NC(=O)N2CCN(C(=O)c3nsc4ccccc34)CC2)cc1`, the enhancement is -4.71% (inactive).

With `Cc1cccc(-n2c(=O)c3c(c4cc(C)ccc4n3C)n(CC(=O)Nc3ccccc3Cl)c2=O)c1`, the enhancement was -2.31% (inactive).

For `O=C(COC(=O)c1c2c(nc3ccccc13)CCCC2)c1ccc(Br)s1`, the enhancement was 35% (active).

For `CC(=O)c1ccc(N2CCN(c3nc4c(S(=O)(=O)c5ccccc5)nnn4c4ccc(Cl)cc34)CC2)cc1`, the enhancement was 1.21% (inactive).

`C/C(=N/NC(=O)CN1CCN(S(=O)(=O)c2ccc(Br)cc2)CC1)c1ccncc1`: the enhancement is 1.09% (inactive).

As to `Cc1cccc(Cn2c(CN3CCC(C(=O)NCc4ccccc4Cl)CC3)cc3ccccc32)c1`, the enhancement was -3.11% (inactive).

Consider `Cc1cc(N)n2nc(-c3ccc(C(C)(C)C)cc3)cc2n1`, for which the enhancement was 1.1% (inactive).

As for `O=C(COc1ccccc1Cl)N1CCCCCCC1`, the enhancement is -0.869% (inactive).

As for `CCc1ccc(-n2nc(C)c3c(C)cc(=O)n(CC(=O)Nc4ccc(F)cc4C)c32)cc1`, the enhancement was 6.58% (inactive).

Regarding `COc1ccc(C2COC(=O)C2=N)c(NC(=O)c2ccccc2)c1` (centres undefined), the enhancement is -7.29% (inactive).

Consider `CCOc1ccc(-c2cc(C)n3nc(C(=O)Nc4ccc(C)c(C)c4)cc3n2)cc1`, for which the enhancement is 4.67% (inactive).

As for `CCN1CCC(N(Cc2ccc(F)cc2)C(=O)Nc2cc(C)ccc2C)CC1`, the enhancement was 10% (inactive).

Turning to `COC(=O)c1cc(NC(=O)CN2CCN(C(C)=O)CC2)cc(C(=O)OC)c1`, the enhancement was 6.58% (inactive).

Consider `CN1CCOc2cc(S(=O)(=O)N3CCN(S(=O)(=O)c4c(F)cccc4F)CC3)cnc21`, for which the enhancement is -0.823% (inactive).

For the compound `CCn1c(=O)c(=O)n(CC)c2cc(N3CCCCC3)c(NC(=O)c3ccc(Cl)cc3)cc21`, the enhancement is 4.4% (inactive).

Regarding `O=C(CSc1ccc(-c2cccs2)nn1)Nc1ccccc1F`, the enhancement is 35.3% (active).

With `O=C1NC(c2ccccc2)Oc2ccccc21` (centres undefined), the enhancement is 36.1% (active).

Consider `CCOC(=O)C1=C(O)/C(=C/c2cc(C)n(-c3ccccc3)c2C)N=C1C`, for which the enhancement is 43.5% (active).

As for `CN(C)S(=O)(=O)c1cccc(NC(=S)NCc2ccc3c(c2)OCO3)c1`, the enhancement is 34% (active).

Turning to `COc1cccc(-c2cc(C(=O)Nc3ccc(C)cc3)[nH]n2)c1`, the enhancement was -0.168% (inactive).

As to `CCCCn1c(N)c(N(CC)C(=O)c2ccc(N(C)S(=O)(=O)c3ccc(C)cc3)cc2)c(=O)[nH]c1=O`, the enhancement was 37.2% (active).

`COc1ccc2c(c1)Cc1sc(NC(=O)c3ccccc3Br)nc1-2`: the enhancement is 4.8% (inactive).

`CCn1nnnc1SCC(=O)c1ccc(C)cc1C`: the enhancement is 7.37% (inactive).

Regarding `CCCn1c2ccccc2c2cnn(CC(=O)NCC3CCN(Cc4ccc(C)cc4)CC3)c(=O)c21`, the enhancement was 1.43% (inactive).

`CCOc1cc(-c2nnc(SCC(=O)NC3CCCCC3)nc2-c2ccc(OC)c(OCC)c2)ccc1OC`: the enhancement is -3.44% (inactive).

`Clc1ccc(COn2c(-c3ccc(Cl)cc3Cl)nc3ncccc32)cc1`: the enhancement was -14.4% (inactive).

With `Cc1oc2ccc(O)c(CN3CCOCC3)c2c1C(=O)Nc1cccc(Cl)c1C`, the enhancement is -0.894% (inactive).

`CCOc1ccc(C(=O)c2cn(Cc3ccccc3OC)c3ccc(F)cc3c2=O)cc1`: the enhancement is -0.366% (inactive).

`CCc1nc2c(cnn2-c2ccc(C)cc2)c(=O)n1-c1ccc(C)cc1`: the enhancement is -4.12% (inactive).

Turning to `Cn1c(=O)c2c(ncn2CC(=O)Nc2cccc(C(F)(F)F)c2)n(C)c1=O`, the enhancement is -2.46% (inactive).

As to `Cc1nc(N=C(N)N)nc2c(C)cccc12`, the enhancement was 10.2% (inactive).

Consider `CCN1CCN(Cc2c(O)ccc3oc(C)c(C(=O)Nc4ccc(C)cc4C)c23)CC1`, for which the enhancement is 4.91% (inactive).

Regarding `COc1ccc(CNC(=O)C2=Cc3cccc(OC)c3OC2)cc1OC`, the enhancement is -3.7% (inactive).

On to `COc1ccccc1N1CCN(c2ncnc3onc(-c4cccc(Cl)c4)c23)CC1`, for which the enhancement is -1.85% (inactive).

On to `CCCCN(CC)CCCNC(=O)c1nn(C)c2c1CSc1ccccc1-2`, for which the enhancement is -0.263% (inactive).

Consider `CCn1c2ccccc2c2nnc(SCC(=O)O)nc21`, for which the enhancement was -1.5% (inactive).

On to `N#Cc1ccc(Oc2cc(C(F)(F)F)nc(-c3ccccn3)n2)cc1`, for which the enhancement is 55.8% (active).

As for `COc1ccc(Nc2cc(=O)n(-c3ccccc3)c3c2c(=O)n(C)c(=O)n3C)cc1`, the enhancement was -11.6% (inactive).

On to `Cc1cc(C)c2oc(C(=O)Nc3ccc(S(=O)(=O)N(C)c4ccccc4)cc3)cc(=O)c2c1`, for which the enhancement was 0.252% (inactive).

For `C=CCC1=C/C(=C\c2c(N)n3nc(CC(=O)N4CCOCC4)sc3nc2=O)C=C(OC)C1=O`, the enhancement was 52.7% (active).

For `CCC(=O)N1CCc2cc(S(=O)(=O)NC(C(=O)NCCc3ccc(C)cc3)C(C)C)ccc21` (centres undefined), the enhancement was 18.2% (inactive).

Take `COc1cccc(CN(C)CC(=O)Nc2ccccc2C(=O)Nc2ccccc2)c1`: the enhancement was 2% (inactive).

`O=C(CC1CCCCC1)NCc1ccco1`: the enhancement was 14.2% (inactive).

Take `CC(C)(C)c1ccc(OCC(=O)N2CCC(c3nc4ccccc4s3)CC2)cc1`: the enhancement was -1.99% (inactive).

Turning to `CCOc1ncccc1C(=O)OCC(=O)N1c2ccccc2CC1C` (centres undefined), the enhancement is 156% (active).

Turning to `C/C(=N/OC(=O)c1ccc(Br)cc1)c1ccc(C)cc1`, the enhancement is 61.7% (active).

On to `CCOc1ccc(N/C=C/C(=O)c2cc(OC)c(OC)c(OC)c2)cc1`, for which the enhancement was 36% (active).

`Cc1cc(C)cc(Nc2ncnc3onc(-c4ccc(F)cc4)c23)c1`: the enhancement is 5.09% (inactive).

Turning to `CCCCOc1ccc(C(=O)Nc2cccc(-c3nc4ccccc4o3)c2C)cc1`, the enhancement is 36% (active).

In the case of `O=C(NCc1cccs1)c1ccc(Br)o1`, the enhancement was -3.47% (inactive).

Regarding `CCOC(=O)c1c(-c2ccc(OC)cc2)oc2ccc(OCc3ccc(C(=O)OC)cc3)cc12`, the enhancement was -1.96% (inactive).

In the case of `O=C(NC1CCCCCCC1)c1cccs1`, the enhancement is -1.69% (inactive).

`CCCn1c2ccccc2c2cnn(CC(=O)N(CC)c3cc(C)ccc3C)c(=O)c21`: the enhancement was -3.36% (inactive).

With `CCn1c(CN2CCC(C)CC2)nc2cc(NC(=O)c3ccccc3[N+](=O)[O-])ccc21`, the enhancement was 3.72% (inactive).

For the compound `COc1ccc(CCN2C(=O)c3oc4cc(C)cc(C)c4c(=O)c3C2c2ccccc2F)cc1OC` (centres undefined), the enhancement was -0.372% (inactive).

As for `O=C(NCc1ccncc1)C1CCCN(S(=O)(=O)c2ccc(Br)cc2)C1` (centres undefined), the enhancement is 30.7% (active).

In the case of `CCCOc1ccc(Cc2c(O)nc(N)[nH]c2=O)cc1C`, the enhancement was 5.99% (inactive).

For `Cc1ccc(S(=O)(=O)N(CC(=O)Nc2ccc(Cl)cc2Cl)c2ccccc2C)cc1`, the enhancement was -0.851% (inactive).

Regarding `Cc1cccc(NC(=O)c2nnn(CC(=O)Nc3ccc(C(C)C)cc3)c2N)c1C`, the enhancement is 16.4% (inactive).

Take `C=CCO/N=C/C1=C(O)C(C(=O)OC)C(C)(C)CC1=O` (centres undefined): the enhancement is -2.52% (inactive).

As for `N#CN1CCC(NC(=O)c2ccc(F)cc2)CC1`, the enhancement is 1.17% (inactive).

Take `N#CN1CCC(NS(=O)(=O)c2cccc(F)c2)C1` (centres undefined): the enhancement is -3.49% (inactive).

On to `Cc1ccc2oc3c(c(=O)c2c1)C(c1ccc([N+](=O)[O-])cc1)N(CCCN1CCOCC1)C3=O` (centres undefined), for which the enhancement was -0.734% (inactive).

For the compound `CCOc1ccccc1CNC(=O)c1ccc(-n2c(C)cc3c2CCC(C)C3)cc1` (centres undefined), the enhancement is -0.716% (inactive).

`CCc1ccc(Sc2cc(C(=O)NCCCOC(C)C)c3ccccc3n2)cc1`: the enhancement is -9.07% (inactive).

With `N/C(=N\OC(=O)c1ccc2c(c1)OCO2)c1ccc(Br)cc1`, the enhancement is -2.97% (inactive).

Regarding `CC1(C)Cc2c(C#N)c(SCc3nc4ccccc4[nH]3)nc(N3CCOCC3)c2CO1`, the enhancement is 34.4% (active).

As for `CCOCCCNC(=O)c1c(NC(=O)Cc2coc3ccc(C)cc23)sc2c1CCC2`, the enhancement was -1.11% (inactive).

On to `O=C(COC(=O)C12CC3CC(CC(C3)C1)C2)NCc1ccco1`, for which the enhancement was -2.58% (inactive) and 33.9% (active).

Consider `O=C(C1Cc2ccccc2CN1C(=O)c1ccco1)N1CCN(c2ccccc2)CC1` (centres undefined), for which the enhancement is 36% (active).

Regarding `Cc1noc(C)c1-c1ccc2ncnc(NCc3ccc(F)c(F)c3)c2c1`, the enhancement was -4.49% (inactive).

Take `Cc1ccc(CN(C(=O)COc2ccc(Cl)cc2C)C2CCS(=O)(=O)C2)o1` (centres undefined): the enhancement is 1.47% (inactive).

For `COc1ccc(-c2cc(C(=O)Nc3sc4c(c3C(N)=O)CCCC4)no2)cc1`, the enhancement was 10.2% (inactive).
